The values below come from PubChem BioAssay AID2796 (The Scripps Research Institute Molecular Screening Center, 2010).

Out of some 320,000 compounds screened, about 8,000 (2.5%) were called active. Only a selection was taken, and actives are over-represented in it overall. Values without a mark were called inactive. No stated cut-off is given here; in the data, active means activation above about 47%; inactive means the rest.

The target in this experiment is Aryl hydrocarbon receptor (Homo sapiens) (UniProt P35869). Put plainly: AHR activators, primary screen, cell-based, luminescence, luciferase reporter, human (AID 2796).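 Further: 0% = vehicle wells and 100% = reference agonist.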 Conditions: AHR-responsive luciferase reporter cells, at 5 µM, stronger effect = higher value. On the technique in general: In a reporter assay the amount or activity of a reporter protein is the signal.
Sequence of Aryl hydrocarbon receptor (Homo sapiens) (P35869 whole entry, looked up): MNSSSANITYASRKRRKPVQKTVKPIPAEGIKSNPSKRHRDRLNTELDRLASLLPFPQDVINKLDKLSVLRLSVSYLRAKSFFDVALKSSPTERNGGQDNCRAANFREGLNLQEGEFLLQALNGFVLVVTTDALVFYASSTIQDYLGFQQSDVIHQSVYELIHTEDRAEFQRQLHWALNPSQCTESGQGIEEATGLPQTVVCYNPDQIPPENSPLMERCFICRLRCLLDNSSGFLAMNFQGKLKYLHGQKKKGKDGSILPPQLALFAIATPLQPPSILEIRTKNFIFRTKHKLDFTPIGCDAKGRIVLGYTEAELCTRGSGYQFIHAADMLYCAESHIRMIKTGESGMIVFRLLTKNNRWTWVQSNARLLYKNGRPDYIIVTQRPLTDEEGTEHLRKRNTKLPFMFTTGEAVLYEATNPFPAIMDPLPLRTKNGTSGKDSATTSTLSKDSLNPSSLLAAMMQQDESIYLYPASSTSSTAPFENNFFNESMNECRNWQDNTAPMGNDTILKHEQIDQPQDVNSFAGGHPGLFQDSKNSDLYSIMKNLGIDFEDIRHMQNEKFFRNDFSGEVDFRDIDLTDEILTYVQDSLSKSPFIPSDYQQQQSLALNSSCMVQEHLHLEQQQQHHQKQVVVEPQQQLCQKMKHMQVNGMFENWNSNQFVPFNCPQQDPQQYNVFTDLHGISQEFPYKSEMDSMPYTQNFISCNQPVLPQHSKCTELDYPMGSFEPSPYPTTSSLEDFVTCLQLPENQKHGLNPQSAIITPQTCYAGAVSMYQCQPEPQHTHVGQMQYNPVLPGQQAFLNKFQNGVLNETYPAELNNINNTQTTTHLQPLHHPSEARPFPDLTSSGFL
In the case of `CC(C)OC(=O)CN1CCN(c2ccc(Cl)cc2)CC1`, the activation is 1.24%. In the case of `Cc1nc(-c2ccc(Cl)cc2)sc1C(=O)CBr`, the activation was 54.9% (active). `O=C(NCCCNc1ccc([N+](=O)[O-])cc1Cl)c1ccccc1F`: the activation is -0.83%. Next, `COc1ccc(CCNC(=O)CCNS(=O)(=O)c2cc(Br)cnc2N)cc1OC`: -0.76%; `Cc1noc(C)c1NC(=O)Nc1ccc2c(c1)C(=O)N([C@H](C)CO)C[C@H](C)[C@@H](CN(C)C(=O)Nc1ccc(C(F)(F)F)cc1)O2`: 3.05%. For `COc1ccc(C(=O)Nc2ccccc2C(=O)N/N=C/c2ccccc2OC)cc1` the value was 103% (active); for `FC(F)(F)c1cc(C(F)(F)F)c2ccc(N3CCN(c4ccccc4)CC3)nc2n1`, 3.17%.

As for `COc1ccc(CNC(=O)CNC(=O)c2sc3ccccc3c2Cl)cc1OC`, the activation is -3.5%. Turning to `CCCC(=O)N=c1sc2cccc(F)c2n1C`, the activation was 5.82%. For `NS(=O)(=O)c1ccc2nc(NC(=O)CS(=O)(=O)c3ccc(F)cc3)sc2c1` the value was 8.79%; for `COc1cccc(OC)c1C(=O)Nc1ccc2c(c1)n(C)c(=O)n2C`, 1.94%.

`CN(c1ccccc1)c1ccc(/C=c2\s/c(=C(/C#N)C(=O)C(C)(C)C)n(Cc3ccco3)c2=O)cc1`: the activation is 0.79%.

Take `CC(=O)NCCc1nc2cc(NC(=O)c3ccccc3)ccc2n1C`: the activation is 5.94%. For `COc1cc(NC(=O)C2CCN(c3cnccn3)CC2)cc(OC)c1` the value was 5.78%. For `CCCOc1ccc(Cn2ccnc2)cc1[N+](=O)[O-]`, the activation was 59.2% (active). Next, `Nc1ccccc1/C=N\N=C/c1ccccc1N`: 38.4%. As for `COc1ccc(CCNC(=O)c2nnc(CS(=O)(=O)c3ccccc3)o2)cc1OC`, the activation is -2.96%. For `CC(=O)Nc1nc(N(C)C)nc(N(C)C)n1` the value was -2.86%. Consider `O=C(Nc1ccccc1Cl)N1CCN(c2ccc3nncn3n2)CC1`, for which the activation was -1.87%. Consider `O=C(Nc1ccncc1)c1cc(-c2ccccn2)nc2ccc(Br)cc12`, for which the activation was 4.97%.

As for `COc1ccccc1NC(=O)c1ccc(C)s1`, the activation was 26.2%. For `CCCNC(=O)c1cnc(-c2ccccc2)nc1-c1ccccc1` the value was 3.22%; for `CCNC(=S)N(CCc1c(C)[nH]c2ccc(C)cc12)Cc1ccco1`, 59.4% (active); for `Cc1ccc2nc(SCc3cn4c(C)cc(C)nc4n3)[nH]c2c1`, 62.1% (active). As for `C[C@H](CO)N1C[C@H](C)[C@H](CN(C)C(=O)Nc2ccc(C(F)(F)F)cc2)Oc2c(NC(=O)c3ccncc3)cccc2C1=O`, the activation was 5.42%. Turning to `COc1cc2nc(Cl)nc(NCCO)c2cc1OC`, the activation is -0.57%.

`O=C(c1cncc(Br)c1)N1CCN(c2ccc([N+](=O)[O-])cc2)CC1`: the activation was 52.5% (active).

Consider `C/C(=N\NC(=S)Nc1ccc(C)cc1)c1cc2ccccc2o1`, for which the activation was 70.2% (active).

`CN1C(=O)/C(=C\c2cc(Br)cs2)c2ccccc21`: the activation is 62.1% (active).

Regarding `CC(=O)c1cc2c(cc1N)OCO2`, the activation is 6.34%. With `O=C(Nc1ccc(C(F)(F)F)cc1)c1cccc(-n2cnnn2)c1`, the activation is 102% (active). Next, `CC1CCN(Cc2nc(-c3ccc(Cl)cc3)no2)CC1`: -0.15%. For `Cc1ccc(C2CCN(C(=S)Nc3cccc(Cl)c3)C2)cc1` (stereo not given) the value was 0.22%; for `CCOC(=O)N1CCC(Nc2c(NCCCN3CCN(CC)CC3)c(=O)c2=O)CC1`, 0.42%.

Take `CC1CCCCC1NCC(=O)Nc1ccccc1C(=O)Nc1ccccc1` (stereo not given): the activation is -0.06%.

As to `CN(C)/C=C1/Nc2ccccc2C1=O`, the activation is 33.7%. As for `CC(C)n1ncc2c(C(=O)Nc3ccc(CC#N)cc3)cc(C3CC3)nc21`, the activation was 89.9% (active). For `Cc1cc(NC(=O)CCC(=O)N(CC(=O)NCC2CCCO2)c2ccccc2)no1` (stereo not given) the value was -0.82%; for `O=S(=O)(Nc1ccc(O)c2ccccc12)c1ccc(OC(F)(F)F)cc1`, 33.7%.

On to `CN(C(=O)Cn1nnc(-c2ccc(F)cc2)n1)C1CCS(=O)(=O)C1` (stereo not given), for which the activation was -0.41%. Next, `COc1ccc(-c2csc(NC(=O)COC(=O)c3ccc(Br)o3)n2)cc1`: 15.7%; `COc1ccc(N2C(=O)C3C(C2=O)C(C(=O)c2ccccc2)N2CCCC32)cc1` (stereo not given): 5.21%; `CC(=O)Oc1ccccc1C(=O)Nc1ncc([N+](=O)[O-])s1`: 6.57%. Regarding `CC(C)(C)C(=O)NCCCNc1ccc([N+](=O)[O-])cc1`, the activation is 2.34%. In the case of `Cn1c(/C(C#N)=C2/CCCCCN2)nc2ccccc21`, the activation was 67.6% (active). For `O=C(Nc1ccc2c(c1)OCO2)c1sc2cc(Cl)ccc2c1Cl` the value was 33.1%; for `CCOc1cc2[nH]c(=S)n(CCN3CCCCC3C)c(=O)c2cc1OCC` (stereo not given), 7.8%. Next, `CCOC(=O)N1CCN(C(=O)c2cc3c(-c4ccc(Cl)cc4)nn(C)c3s2)CC1`: 89.2% (active); `O=C(Nc1cccc(-n2cnnn2)c1)c1cccnc1`: 4.54%; `COc1ccc(Nc2nc(N)nc(CSC(=S)N3CCC(C)CC3)n2)cc1`: 25.5%. For the compound `CC(C)N(C(=O)CSc1nnc(NC2CC2)s1)c1ccccc1`, the activation is 7.53%. For `CCCCC[C@@H]1C=C(C(=O)O)[C@H](c2ccc(C#N)cc2)N1S(=O)(=O)c1ccc(C)cc1` the value was -1.14%; for `O=C(C1CCN(C2CCN(Cc3cccc4c3OCO4)CC2)CC1)N1CCOCC1`, 4.05%; for `C=CCSc1nnc2c(n1)-c1cccc3cccc-2c13`, 56.7% (active).

In the case of `CCN(CC)CC1(O)CCN(C(=O)c2ccc(Cl)c(Cl)c2)CC1`, the activation was 10.4%. `Fc1ccc(NC(=S)N2CCc3[nH]c4ccccc4c3C2)cc1`: the activation was 5.41%. For `CC(C)[C@H](NC(=O)N1CC(=O)Nc2ccccc21)C(=O)N[C@@H](Cc1c[nH]c2ccccc12)C(=O)O` the value was 10.6%. As to `Clc1ccc(Nc2ccc3ccccc3n2)cc1`, the activation is 73.6% (active). Next, `CCOc1ccc(NC(=O)Nc2cc(C)ccc2OC)cc1`: -5.37%; `Fc1ccccc1OCCSc1nc2ccccc2o1`: -9.22%.
